Compound activity as filed in PubChem BioAssay.
TRPM1 prom inh: inhibitors of MITF-dependent TRPM1 promoter reporter, primary screen, cell-based, SK-MEL-5, single point, luciferase; 0.83% of 330,000 active; AID 488899, 2010; SK-MEL-5 TRPM1 promoter luciferase, 24 h; inhibition, % at 12.5 µM;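 active = mean inhibition across replicates of 60% or more, whatever share of single replicates reaches that level; inconclusive = some that reach 60%, reason not given; inactive = mean inhibition across replicates below 60%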
Shn3 3UTR inh: reduction of Shn3 3'UTR firefly luciferase signal, primary screen, Schnurri-3 inhibitor project, cell-based, Clone20 osteoblasts, set 2; Clone20 osteoblast Shn3 3'UTR firefly luciferase, 24 h; inhibition, % at 12.5 µM; 0.52% of 360,000 active;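 active = mean inhibition of at least 75% with every replicate also reaching 75%; inconclusive = mean inhibition at least 75% but some replicate below; inactive = mean inhibition below 75%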
ABHD5-PLIN5 inh: ABHD5-PLIN5 interaction inhibitors, primary screen, cell lysate, split luciferase complementation, luminescence. Perilipin-5 (Homo sapiens) + 1-acylglycerol-3-phosphate O-acyltransferase ABHD5 (Homo …. Split G. princeps luciferase complementation, 4 h. inhibition, % at 4 µM. 0.78% of 360,000 active. AID 602281, 2012;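 active = inhibition above the mean inhibition across every tested compound plus 3 SD, cut at about 22% in these data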
Target sequence (Q00G26 whole entry, looked up): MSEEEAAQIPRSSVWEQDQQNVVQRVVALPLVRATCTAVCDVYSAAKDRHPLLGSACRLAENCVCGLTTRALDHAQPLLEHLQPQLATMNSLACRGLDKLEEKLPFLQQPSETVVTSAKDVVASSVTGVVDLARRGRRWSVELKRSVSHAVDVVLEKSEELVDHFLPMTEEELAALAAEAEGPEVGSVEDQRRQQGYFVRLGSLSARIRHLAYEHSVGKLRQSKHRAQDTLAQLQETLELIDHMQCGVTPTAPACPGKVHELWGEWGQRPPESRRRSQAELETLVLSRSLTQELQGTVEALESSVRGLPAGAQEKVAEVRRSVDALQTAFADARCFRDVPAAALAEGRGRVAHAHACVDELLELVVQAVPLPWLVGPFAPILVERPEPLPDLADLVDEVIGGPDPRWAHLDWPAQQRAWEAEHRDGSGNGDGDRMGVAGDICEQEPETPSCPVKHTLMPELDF
Target sequence (Q8WTS1 whole entry, looked up): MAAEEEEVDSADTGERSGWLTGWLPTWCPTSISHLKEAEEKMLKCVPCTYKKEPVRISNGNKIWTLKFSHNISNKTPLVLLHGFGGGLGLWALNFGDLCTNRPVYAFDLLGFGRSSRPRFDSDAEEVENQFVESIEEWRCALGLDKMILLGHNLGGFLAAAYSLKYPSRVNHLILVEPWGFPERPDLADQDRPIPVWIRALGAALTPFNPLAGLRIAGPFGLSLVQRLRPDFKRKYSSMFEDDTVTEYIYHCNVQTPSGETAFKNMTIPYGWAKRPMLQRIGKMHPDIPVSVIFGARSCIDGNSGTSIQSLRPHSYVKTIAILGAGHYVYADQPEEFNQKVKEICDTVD
PAX8 inh HTS: inhibitors of PAX8-driven TPO luciferase reporter, primary screen, RMG-I cells, single concentration | inhibition, % at 12.6 µM | 1.2% of 360,000 active | SteadyGlo, 24 h;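 active = mean replicate inhibition at least 60% with every replicate also reaching 60%; inconclusive = only one of the two criteria is met; inactive = mean below 60% and not all replicates reaching 60%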;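 note: luciferase light reporting Pax8 driven TPO promoter activity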
EWS-Fli inh: EWS/Fli-driven NR0B1 reporter inhibitors, primary screen, A673 cells, NR0B1 luciferase, luminescence, MLPCN library. viability-normalised. inhibition, % at 12.6 µM. 0.67% of 350,000 active. AID 651661, 2012;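 active = mean inhibition of at least 50% after viability correction, with every replicate also passing that limit; inconclusive = mean reaches 50% but only one of two replicates passes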;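 note: firefly luciferase signal divided by Alamar Blue viability fluorescence both relative to DMSO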
Peg3 prom inh: Peg3 promoter-driven luciferase inhibitors, primary screen, cell-based, HeLa, luciferase luminescence; 1.7% of 360,000 active; HeLa PEG-Prom luciferase reporter, overnight; inhibition, % at 20 µM;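 active = inhibition of at least 50% at 20 µM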
Numbers stand for hits; . = inactive; ? = inconclusive; / = not tested or not shown. This is a sample that favours compounds with a hit; in the whole collection about 3% have one here.

SMILES | TRPM1 prom inh | Shn3 3UTR inh | ABHD5-PLIN5 inh | PAX8 inh HTS | EWS-Fli inh | Peg3 prom inh
C[C@H]1CCC[C@H](O)CCCCCc2cc(O)cc(O)c2C(=O)O1 | . | . | . | . | . | .
Cc1cccc(C)c1-n1nnnc1C(c1cccs1)N1CCC(n2c(=O)[nH]c3ccccc32)CC1 (stereo not given) | / | . | . | . | . | .
C[C@H]1CN([C@@H](C)CO)C(=O)CCCn2cc(nn2)CO[C@H]1CN(C)C(=O)Oc1cccc2ccccc12 | / | / | / | . | . | /
Oc1ccccc1-[n+]1c(-c2ccccc2)cc(-c2ccccc2)cc1-c1ccccc1 | . | . | . | 77.8 | . | .
O=C(O)[C@H]1[C@H](CO)[C@H]2Cn3c(ccc(C4=CCCC4)c3=O)[C@@H]1N2C(=O)Cc1ccccn1 | / | / | / | / | . | /
O=c1[nH]c2ccccc2n1C1CCN(C(CCc2ccccc2)c2nnnn2C2CCCCC2)CC1 (stereo not given) | / | . | . | . | . | 97.8
CCN1[C@@H]2c3ccc(-c4cccc(C(=O)N(C)C)c4)c(=O)n3C[C@H]1[C@H](CO)[C@H]2C(=O)OC | / | / | / | . | . | /
O=C(Cc1ccccc1)N1CCCCN2[C@H](CO)[C@@H](c3ccc(C#Cc4ccccc4)cc3)[C@H]2C1 | / | / | / | . | / | /
CSCCC(c1nnnn1C1CCCC1)N1CCC(n2c(=O)[nH]c3ccccc32)CC1 (stereo not given) | / | . | . | . | . | .
C[C@]12CCC3C(CC[C@H]4C[C@@H](O)CC[C@]34C)[C@H]1C=CC2=O (stereo not given in full) | . | . | . | . | . | .
O=C(O)c1ccc(-[n+]2c(-c3ccccc3)cc(-c3ccccc3)cc2-c2ccccc2)cc1 | . | . | . | . | . | .
Cc1cc([N+](=O)[O-])c2ccccc2[n+]1[O-] | 78 | ? | . | / | / | 108
O=C(O)[C@H]1[C@H](CO)[C@H]2Cn3c(ccc(-c4ccncc4)c3=O)[C@@H]1N2C(=O)C1CCC1 | / | / | / | / | . | /
O=C(O)CCn1cc(C=C2C(=O)NC(=O)NC2=O)c(-c2cc3ccccc3oc2=O)n1 | . | . | 22.2 | . | . | .
Cc1cccc(S(=O)(=O)N2[C@@H]3c4ccc(-c5ccc(F)cc5)c(=O)n4C[C@H]2[C@H](CO)[C@H]3C(=O)O)c1 | / | / | / | / | . | /
Cc1nc2c(=O)n(C)c(=O)nc-2n(C)n1 | 109.8 | 98.1 | . | / | / | 104.7
C=C1C(=O)[C@@]23C[C@H]4[C@@H]5[C@@]6(C)CCC[C@@]57[C@@H]2[C@@H](O)[C@@H]1C[C@H]3[C@H]7N4C6 | / | . | . | / | . | 92.7
O=C(Cc1ccccc1)N1CCCCN2[C@H](CO)[C@H](c3ccc(C#CC4(O)CCCC4)cc3)[C@@H]2C1 | / | / | / | . | . | /
C[C@H]1CN([C@@H](C)CO)C(=O)c2c(c3ccccc3n2C)-c2ccccc2CO[C@H]1CN(C)C(=O)Oc1ccccc1 | / | / | / | . | . | /
CCOc1cc2c(cc1OCC)-n1cccc1C(c1ccc(C(C)C)cc1)NC2 (stereo not given) | . | 90 | . | . | . | .
O=C1CNC[C@@H]2[C@H](c3ccc(Br)cc3)[C@@H](CO)N12 | / | / | / | . | . | /
COc1ccc(-c2ccc3n(c2=O)C[C@H]2[C@H](CO)[C@@H](C(=O)O)[C@@H]3N2C(=O)c2ccccc2F)cc1 | / | / | / | / | . | /
CC12CC[C@H]3[C@@H](CCC4(O)C[C@H](O)CCC34/C=N/NC(=O)Cc3ccccc3)C1(O)CCC2C1=CC(=O)OC1 (stereo not given in full) | . | . | . | . | . | .
Cc1ccc2c(C)c3ccc4ccccc4c3c[n+]2c1 | 67.8 | . | . | . | . | 55.3
O=C(Cc1ccccn1)N1CCCCN2[C@@H](CO)[C@H](c3ccc(-c4ccccc4)cc3)[C@@H]2C1 | / | / | / | . | . | /
SMILES | TRPM1 prom inh | Shn3 3UTR inh | ABHD5-PLIN5 inh | PAX8 inh HTS | EWS-Fli inh | Peg3 prom inh
N#Cc1ccc2nc(-c3ccc(CN4CCC(n5c(=O)[nH]c6ccccc65)CC4)cc3)c(-c3ccccc3)nc2c1 | / | / | . | 91 | . | /
N#Cc1ccc(-c2ccc([C@@H]3[C@H]4CN(C(=O)Cc5ccccc5)CCCCN4[C@H]3CO)cc2)cc1 | / | / | / | . | . | /
CC=Cc1ccc2n(c1=O)C[C@H]1[C@H](CO)[C@@H](C(=O)O)[C@@H]2N1S(=O)(=O)c1ccccc1F (mixture of isomers) | / | / | / | . | . | /
COC(=O)[C@H]1[C@H](CO)[C@H]2Cn3c(ccc(C4=CCCC4)c3=O)[C@@H]1N2CC1CCCC1 | / | / | / | / | . | /
C#CCOc1cc(C2C3=C(COC3=O)Nc3cc4c(cc32)OCO4)ccc1OC (stereo not given) | . | . | . | ? | 62.6 | .
[O-]c1ccccc1-[n+]1c(-c2ccccc2)cc(-c2ccccc2)cc1-c1ccccc1 | . | . | . | 90.4 | . | .
C=CCN1C(=O)NC(=O)/C(=C/c2ccc(OC)c(CSc3ccccn3)c2)C1=O | . | . | . | / | / | .
Brc1ccc(-[n+]2c(-c3ccccc3)cc(-c3ccccc3)cc2-c2ccccc2)cc1 | 70.2 | 89.7 | . | 98.5 | . | .
O=[N+]([O-])c1ccc(N(CCO)CCO)c2c1no[n+]2[O-] | / | . | . | 108.5 | . | 98.7
COc1ccc(C#Cc2ccc([C@H]3[C@H](CO)N4CCCCN(C(=O)Cc5ccncc5)C[C@@H]34)cc2)cc1 | / | / | / | . | / | /
O=C(O)[C@@H]1[C@@H](CO)[C@@H]2Cn3c(ccc(C4=CCCC4)c3=O)[C@H]1N2C(=O)Cc1ccccn1 | / | / | / | / | . | /
CN1CCN(c2ccc([N+](=O)[O-])c3no[n+]([O-])c23)CC1 | 86.2 | 96.6 | . | 87.7 | . | 102.5
O=C(Cc1ccccc1)N1CCCCN2[C@@H](CO)[C@@H](c3ccc(-c4ccccc4)cc3)[C@@H]2C1 | / | / | / | . | / | /
COC(=O)[C@H]1[C@H](CO)[C@H]2Cn3c(ccc(C4=CCCC4)c3=O)[C@@H]1N2C(=O)C1CCCCC1 | / | / | / | . | . | /
N#Cc1cccc(-c2ccc([C@H]3[C@H]4CN(C(=O)Cc5cccnc5)CCCCN4[C@H]3CO)cc2)c1 | / | / | / | . | . | /
COC(=O)[C@H]1[C@H](CO)[C@H]2Cn3c(ccc(C4=CCCC4)c3=O)[C@@H]1N2Cc1ccccn1 | / | / | / | / | . | /
C=C1C(C)C2C(Cc3ccccc3)NC(=O)C23C(OC(C)=O)C=CC(C)(O)CC(C)CC=CC3C1O (stereo not given) | . | . | . | ? | . | .
COc1ccc(-[n+]2c(-c3ccccc3)cc(-c3ccc(C)cc3)cc2-c2ccccc2)cc1 | 74.5 | . | . | 106.0 | . | 55.6
OC(c1cccc(Cl)c1)(c1cccc(Cl)c1)C1CN2CCC1CC2 (stereo not given) | . | . | . | . | . | 96.4
